# Measured values: PubChem BioAssay (NCATS)
# Inconclusive results are not listed. Entries that show only a call come without a potency. Unmarked numbers belong to inactive results. Calls of active or inactive are those of the source. Calls come from the whole dose curve; as a rule, active = well fitted curve in the direction sought with a large enough effect; inconclusive = small, poorly fitted or top-dose-only effect, or another doubt; inactive = no such curve, though single readings can be large; an effect the other way counts as inactive or inconclusive. Where a SMILES comes first, the peptide text is derived from it. [ ]: non-standard residue; d: D form. pGlu = O=C1CC[C@@H](C(=O)O)N1; Thz = O=C(O)[C@@H]1CSCN1
# Test system: UISO
# Assay: qHTS assay to identify novel small-molecules to repurpose for Merkel cell carcinoma treatment (AID 1296009); note: nearly all actives have a fitted effect of over 60% in size
# Conditions: MCC and control cell lines, CellTiter-Glo viability, 72 h; series mostly up to 46 µM
# Method in brief: (§1)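 Cells exposed to NPC (8-point) and MIPE (11-point) compound dilutions for 72 hr at 37 degree celsius; viability read by CellTiter-Glo luminescence, normalized to no-cell and DMSO in-plate controls.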
# Potency is the fitted concentration of half-maximal effect.
Structure (SMILES),Potency,"activity change, negative = cytotoxicity"
C/C(=N\O)c1ccc(OCC(=O)N2CCCCC2)cc1,inactive,–
CNC(=O)c1c(I)c(NC(=O)CCCCC(=O)Nc2c(I)c(C(=O)O)c(I)c(C(=O)NC)c2I)c(I)c(C(=O)O)c1I,inactive,–
COC(=O)C1=C(C)NC(C)=C(C(=O)OCC(C)C)C1c1ccccc1[N+](=O)[O-] (stereo not drawn),23.7 µM (active),–
Cc1ccc(O)c(-n2nc3ccccc3n2)c1,inactive,–
O=C(O)c1ccccc1Nc1cccc(C(F)(F)F)c1,inactive,–
CCCOC(=O)c1ccc(O)cc1,inactive,–
O=C(OCc1ccccc1)c1ccccc1,inactive,–
CCCCCCCCCCCCOCCO,inactive,–
O=C(O)Cc1cccc(-c2cc(CCCCCCc3ccc(O[C@H]4O[C@H](CO)[C@@H](O)[C@H](O)[C@@H]4O)c(-c4cccc(CC(=O)O)c4)c3)ccc2O[C@H]2O[C@H](CO)[C@@H](O)[C@H](O)[C@@H]2O)c1,–,19.7% [at 0.597 µM]
Cc1c(C(=O)O)c(O)cc2c1C(=O)c1c(O)c([C@@H]3O[C@H](CO)[C@@H](O)[C@H](O)[C@H]3O)c(O)c(O)c1C2=O,inactive,–
O=C(CCN1CCN(CCO)CC1)N1c2ccccc2Sc2ccc(C(F)(F)F)cc21,inactive,–
CCC1C(=O)OCC1Cc1cncn1C (stereo not drawn),inactive,–
CN(C)c1ccc(C(=C2C=CC(=[N+](C)C)C=C2)c2ccccc2)cc1,0.0668 µM (active),–
O=C(/C=C/c1ccccc1)NCCO,inactive,–
O=C(O)/C=C\C(=O)O,inactive,–

# Test system: WaGa
# Assay: as above
# Conditions: MCC and control cell lines, CellTiter-Glo viability, 72 h; series mostly up to 46 µM
# Method in brief: as §1
Structure (SMILES),Potency,"activity change, negative = cytotoxicity"
C/C(=N\O)c1ccc(OCC(=O)N2CCCCC2)cc1,inactive,–
CNC(=O)c1c(I)c(NC(=O)CCCCC(=O)Nc2c(I)c(C(=O)O)c(I)c(C(=O)NC)c2I)c(I)c(C(=O)O)c1I,inactive,–
COC(=O)C1=C(C)NC(C)=C(C(=O)OCC(C)C)C1c1ccccc1[N+](=O)[O-] (stereo not drawn),21.1 µM (active),–
Cc1ccc(O)c(-n2nc3ccccc3n2)c1,inactive,–
O=C(O)c1ccccc1Nc1cccc(C(F)(F)F)c1,inactive,–
CCCOC(=O)c1ccc(O)cc1,inactive,–
O=C(OCc1ccccc1)c1ccccc1,inactive,–
O=C1CN(/N=C/c2ccc([N+](=O)[O-])o2)C(=O)N1,23.7 µM (active),–
CCCCCCCCCCCCOCCO,inactive,–
O=C(O)Cc1cccc(-c2cc(CCCCCCc3ccc(O[C@H]4O[C@H](CO)[C@@H](O)[C@H](O)[C@@H]4O)c(-c4cccc(CC(=O)O)c4)c3)ccc2O[C@H]2O[C@H](CO)[C@@H](O)[C@H](O)[C@@H]2O)c1,–,8.43% [at 0.597 µM]
Cc1c(C(=O)O)c(O)cc2c1C(=O)c1c(O)c([C@@H]3O[C@H](CO)[C@@H](O)[C@H](O)[C@H]3O)c(O)c(O)c1C2=O,inactive,–
O=C(CCN1CCN(CCO)CC1)N1c2ccccc2Sc2ccc(C(F)(F)F)cc21,inactive,–
CCC1C(=O)OCC1Cc1cncn1C (stereo not drawn),inactive,–
O=C(/C=C/c1ccccc1)NCCO,inactive,–
O=C(O)/C=C\C(=O)O,inactive,–

# Test system: C33A
# Assay: Primary qHTS to identify gynecologic anti-cancer compounds using libraries of approved drugs and bioactive compounds (AID 1345084); note: nearly all actives have a fitted effect of over 55% in size
# Conditions: Gynecologic cancer cell panel viability, ATPlite luminescence, 48 h; series mostly up to 57.5 µM
# Method in brief: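 Cytotoxicity screen measuring ATP content by luciferase luminescence. Each compound is applied at five concentrations for 48 h at 37 C with 5% CO2.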
Structure (SMILES),Potency,"activity change, negative = cytotoxicity"
CN(CCCOc1ccc(Cc2ccccc2)cc1)CCC(=O)O,inactive,–
COc1cc(CNC(=O)CCCC/C=C/C(C)C)ccc1O,inactive,–
C/C(=N\O)c1ccc(OCC(=O)N2CCCCC2)cc1,inactive,–
Fc1ccc2[nH]c(CN3CCN(c4ccccn4)CC3)cc2c1,inactive,–
CN1[C@@H]2CC[C@H]1CC(OC(=O)C(CO)c1ccccc1)C2 (stereo partly drawn),inactive,–
O=C(O)c1cc(O)c(O)c(O)c1,inactive,–
CNC(=O)c1c(I)c(NC(=O)CCCCC(=O)Nc2c(I)c(C(=O)O)c(I)c(C(=O)NC)c2I)c(I)c(C(=O)O)c1I,inactive,–
O=C(Nc1ccc2[nH]ncc2c1)C1CCC1,inactive,–
O=C(O)[C@H](CC(=O)N1C[C@H]2CCCC[C@H]2C1)Cc1ccccc1,inactive,–
COC(=O)C1=C(C)NC(C)=C(C(=O)OCC(C)C)C1c1ccccc1[N+](=O)[O-] (stereo not drawn),inactive,–
O=[N+]([O-])c1ccc(CNc2nc(NCc3cccc(C(F)(F)F)c3)nc3nc[nH]c23)cc1,inactive,–
CC(=O)O[C@H]1C[C@@]2(C)[C@@H](C[C@@H](O)[C@H]3[C@@]4(C)CC[C@@H](O)[C@@H](C)[C@@H]4CC[C@@]32C)/C1=C(\CCC=C(C)C)C(=O)O,inactive,–
Cc1ccc(O)c(-n2nc3ccccc3n2)c1,inactive,–
O=C(O)c1ccccc1Nc1cccc(C(F)(F)F)c1,inactive,–
CCCOC(=O)c1ccc(O)cc1,inactive,–
O=C(OCc1ccccc1)c1ccccc1,inactive,–
CC(C(=O)O)c1ccc(C(=O)c2cccs2)cc1 (stereo not drawn),inactive,–
CCCCN(CC)c1nc(C)nc2c1c(C)cn2-c1c(C)cc(C)cc1C,inactive,–
O=C1CN(/N=C/c2ccc([N+](=O)[O-])o2)C(=O)N1,inactive,–

Structure (SMILES),Potency,"activity change, negative = cytotoxicity"
CCCCCCCCCCCCOCCO,inactive,–
O=C(O)Cc1cccc(-c2cc(CCCCCCc3ccc(O[C@H]4O[C@H](CO)[C@@H](O)[C@H](O)[C@@H]4O)c(-c4cccc(CC(=O)O)c4)c3)ccc2O[C@H]2O[C@H](CO)[C@@H](O)[C@H](O)[C@@H]2O)c1,–,-0.854% [at 0.462 µM]
Cc1c(C(=O)O)c(O)cc2c1C(=O)c1c(O)c([C@@H]3O[C@H](CO)[C@@H](O)[C@H](O)[C@H]3O)c(O)c(O)c1C2=O,inactive,–
CC1(C)[C@@H](O[C@H]2O[C@H](C(=O)O)[C@@H](O)[C@H](O)[C@H]2O[C@@H]2O[C@H](C(=O)O)[C@@H](O)[C@H](O)[C@H]2O)CC[C@]2(C)[C@H]3C(=O)C=C4[C@@H]5C[C@@](C)(C(=O)O)CC[C@]5(C)CC[C@@]4(C)[C@]3(C)CC[C@@H]12,inactive,–
O=C1CC[C@@H](C(=O)N2CSC[C@H]2C(=O)O)N1 ([pGlu]-[Thz]-OH),inactive,–
Nc1nc2ccc([N+](=O)[O-])cc2s1,inactive,–
O=c1[nH]c2ccccc2n1CCCN1CCN(C(c2ccccc2)c2ccccc2)CC1,inactive,–
Nc1ccc([N+](=O)[O-])cc1O,inactive,–
O=C(O)CC1CC(c2ccccc2)=NO1 (stereo not drawn),inactive,–
O=C(CCN1CCN(CCO)CC1)N1c2ccccc2Sc2ccc(C(F)(F)F)cc21,inactive,–
C#C[C@]1(O)CC[C@H]2[C@@H]3CCc4cc(O)ccc4[C@H]3CC[C@@]21C,inactive,–
S=c1[nH]c2ccccc2s1,inactive,–
CCC1C(=O)OCC1Cc1cncn1C (stereo not drawn),inactive,–
CN(C)c1ccc(C(=C2C=CC(=[N+](C)C)C=C2)c2ccccc2)cc1,2 µM (active),–
COC(=O)C1=C(C)NC(C)=C(C(=O)OC)C1c1cccc(NC(=O)NCCCN2CCC(c3cccc(OC)c3)CC2)c1,inactive,–
O=C(/C=C/c1ccccc1)NCCO,inactive,–
COc1ccc(/C=C/C(=O)Nc2ccccc2C(=O)O)cc1OC,inactive,–
O=C(O)/C=C\C(=O)O,inactive,–
NC(=O)C(c1ccccc1)(c1ccccc1)[C@@H]1CCN(CCc2ccc3c(c2)CCO3)C1,inactive,–
